Assay [1] can be described thus: antimalarial activity against Dd2 strain (AID 2302;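 active means growth inhibition above 50% at the single 2 µM test dose, taken to imply half-maximal potency below 2 µM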;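 further: 0% = DMSO untreated growth and 100% = chloroquine plus artemisinin killed control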). Conditions: P. falciparum Dd2 in RBCs, LDH growth readout, 72 h; at 2 µM; stronger effect = higher value.
Assay [2] is described as follows: human hepatoma cell viability loss – ATP luminescence, cytotoxicity control for P. falciparum antimalarial project, primary screen (AID 2303;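 active means inhibition above 50%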;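 further: 0% = DMSO wells and 100% = digitonin-killed cells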). To be noted: HepG2 viability, 24-48 h, at 10 µM, stronger effect = higher value.
For assay [3], the target named is L-lactate dehydrogenase (Plasmodium falciparum (isolate CDC / Honduras)) (UniProt Q27743). Put plainly: PfLDH activity inhibition – cell lysate, 3D7 strain, counter-screen for P. falciparum growth inhibition project (AID 2304).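 Further: 0% = vehicle and 100% = reference inhibitor.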 To be noted: P. falciparum 3D7 crude extract, LDH APAD/NBT absorbance; at 2 µM; stronger effect = higher value. (The purpose of a counterscreen is to sort out artefacts and off-target activity.)
Sequence of L-lactate dehydrogenase (Plasmodium falciparum (isolate CDC / Honduras)) (Q27743 whole entry, looked up): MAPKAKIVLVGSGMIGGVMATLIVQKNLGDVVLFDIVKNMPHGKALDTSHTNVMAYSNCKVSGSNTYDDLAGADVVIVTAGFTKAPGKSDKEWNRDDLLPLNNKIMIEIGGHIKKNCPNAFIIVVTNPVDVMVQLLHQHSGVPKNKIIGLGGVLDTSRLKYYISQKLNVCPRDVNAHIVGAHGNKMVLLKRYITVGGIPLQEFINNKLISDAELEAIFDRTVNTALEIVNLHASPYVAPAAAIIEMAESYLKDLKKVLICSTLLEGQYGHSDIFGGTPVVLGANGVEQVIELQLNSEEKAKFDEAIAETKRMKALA

Assay [4] in a line: inhibition of 3D7 malaria parasite growth – strain 3D7 (AID 2306).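 Further: 0% = DMSO wells and 100% = chloroquine plus artemisinin control wells.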 To be noted: P. falciparum 3D7 erythrocytic growth, LDH absorbance, 72 h; at 2 µM; stronger effect = higher value.
A short description of assay [5]: compounds altering circadian rhythm period length – cell-based, LOPAC library, luminescence reporter (AID 2774).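 Further: values are relative to mean of DMSO wells on each plate.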 Conditions: circadian reporter cells, at 7 µM, actives lie on both sides.
In assay [6] the test system is Hepatitis C virus NS3 helicase. Briefly: blockers of NS3h binding to ssDNA – biochemical, fluorescence polarization, LOPAC1280 library, primary screen (AID 687035; in the data active means inhibition above about 37%). To be noted: Purified HCV NS3 helicase, Cy5-dT15 ssDNA binding fluorescence polarization; stronger effect = higher value; concentration not given here. Background: Polarisation of emitted light reports the rotation of a fluorescent probe.

Assay [7] in a line: compounds altering Cy5-DNA-NS3h complex signal – biochemical, LOPAC1280, artefact control for HCV NS3 helicase inhibitor project (AID 687037). To be noted: Cy5-DNA-NS3h complex fluorescence interference counterscreen.
The target in assay [8] is ATP-dependent translocase ABCB1 (Homo sapiens) (UniProt P08183). Briefly: P-glycoprotein substrate transport blockade – cell-based (AID 377; in the data active means fluorescence slope change above about 50%). Conditions: MDR1-expressing cells, fluorescent substrate accumulation slope; stronger effect = higher value; concentration not given here.
Sequence of ATP-dependent translocase ABCB1 (Homo sapiens) (P08183 whole entry, looked up): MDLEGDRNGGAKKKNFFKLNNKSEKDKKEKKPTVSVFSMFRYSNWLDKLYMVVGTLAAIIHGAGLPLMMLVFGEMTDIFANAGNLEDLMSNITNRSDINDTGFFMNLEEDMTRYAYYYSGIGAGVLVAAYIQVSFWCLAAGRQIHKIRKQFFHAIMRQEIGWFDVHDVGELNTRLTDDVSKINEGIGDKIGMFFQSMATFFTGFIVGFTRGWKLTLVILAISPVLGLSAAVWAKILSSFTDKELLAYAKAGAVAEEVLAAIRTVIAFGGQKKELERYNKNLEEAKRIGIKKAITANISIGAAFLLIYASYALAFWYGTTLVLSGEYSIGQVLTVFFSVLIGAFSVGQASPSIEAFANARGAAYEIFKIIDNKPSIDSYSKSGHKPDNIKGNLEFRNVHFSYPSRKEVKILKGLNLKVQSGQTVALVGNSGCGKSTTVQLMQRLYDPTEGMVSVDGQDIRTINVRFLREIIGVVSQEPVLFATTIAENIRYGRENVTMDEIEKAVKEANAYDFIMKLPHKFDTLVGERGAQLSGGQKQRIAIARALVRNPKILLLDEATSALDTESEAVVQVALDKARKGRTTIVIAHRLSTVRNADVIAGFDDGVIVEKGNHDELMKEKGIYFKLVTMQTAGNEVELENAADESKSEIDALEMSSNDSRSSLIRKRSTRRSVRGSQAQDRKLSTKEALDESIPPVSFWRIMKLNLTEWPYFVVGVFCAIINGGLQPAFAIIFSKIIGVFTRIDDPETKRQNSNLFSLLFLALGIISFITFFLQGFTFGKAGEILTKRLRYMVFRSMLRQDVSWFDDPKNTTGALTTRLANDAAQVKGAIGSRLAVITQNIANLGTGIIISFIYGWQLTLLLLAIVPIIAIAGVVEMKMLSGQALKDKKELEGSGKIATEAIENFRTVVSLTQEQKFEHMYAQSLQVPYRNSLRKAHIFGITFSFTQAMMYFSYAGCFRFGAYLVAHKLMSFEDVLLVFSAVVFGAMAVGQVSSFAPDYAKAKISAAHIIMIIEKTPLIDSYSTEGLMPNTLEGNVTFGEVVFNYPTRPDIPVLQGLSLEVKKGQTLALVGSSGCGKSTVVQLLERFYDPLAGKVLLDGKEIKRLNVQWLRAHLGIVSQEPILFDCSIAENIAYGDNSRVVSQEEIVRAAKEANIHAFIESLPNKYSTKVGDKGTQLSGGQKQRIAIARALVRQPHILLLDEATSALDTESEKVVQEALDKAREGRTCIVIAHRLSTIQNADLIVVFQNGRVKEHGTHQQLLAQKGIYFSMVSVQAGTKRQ
A short description of assay [9]: compounds altering viability of human ES cells (AID 493140).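 Further: cells exposed to compounds for four days before counting.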 Conditions: human embryonic stem cell survival screen; stronger effect = higher value.
Assay [10] can be described thus: P. berghei load reduction in hepatocytes – cell-based, HepG2, luciferase luminescence, HepG2 viability, primary screen (AID 624349; in the data active means parasite load remaining mostly below about 12%, no sharp cut-off; inactive means mostly above about 10%;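 further: 100% = mean of DMSO negative control wells on the same plate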). To be noted: P. berghei liver stage in HepG2, luciferase luminescence, concentration not given here; parasite load remaining: stronger effect = lower value; viability: measured here: HepG2 viability without parasites.

Each structure is given as a SMILES string. Results filed as inconclusive are left out. Active and inactive are the calls of the source. Unless noted, how the calls were made is not given here.

Regarding `CCn1c(C=Cc2cc(Br)ccc2O)nc2ccccc2c1=O`, the growth inhibition in [1] and in assay [4] was 95% (active) in each case. The inhibition in [2] is 6% (inactive); in assay [3], -5% (inactive).
Turning to `Cc1cc(C)c(NC(=O)C[C@H](CC(=O)O)c2cccc3ccccc23)c(C(=O)N2CCC3(CCCC3)CC2)c1`, in assay [5], the period change is 0.275 h (inactive).
In the case of `Ic1ccc(N2CCN(Cc3c[nH]c4ncccc34)CC2)cc1`, in assay [5], the period change was 0.1 h (inactive). The inhibition in assay [6] is 6% (inactive). Further, in assay [7], the fluorescence ratio (interference) is 0.9 (inactive).
In the case of `CN1CCc2cc(O)c(O)cc2C(c2ccccc2)C1` (centres undefined), the period change in assay [5] is 0.07 h (inactive). Moreover, the inhibition in assay [6] is -5% (inactive). In addition, the fluorescence ratio (interference) in assay [7] is 1 (inactive).
As for `CC1(NCC(O)COc2cccc3[nH]ccc23)CCC(C(C)(C)NC(=O)CBr)CC1` (centres undefined), the period change in assay [5] was -0.095 h (inactive).
Regarding `C[C@@H](NC(=O)/C(C#N)=C/c1ccc(O)c(O)c1)c1ccccc1`, the period change in assay [5] was 0.095 h (inactive).
With `O=C(O)[C@@H]1C[C@H](C(=O)O)N1`, the period change in assay [5] is -0.02 h (inactive). Besides, the inhibition in assay [6] was -1% (inactive). Also, the fluorescence ratio (interference) in [7] was 1.1 (inactive).
Turning to `CCn1cc(C(=O)O)c(=O)c2ccc(Cc3ccccc3)nc21`, in assay [5], the period change was -0.035 h (inactive).
`NC(=S)NCCCC(N)C(=O)O` (centres undefined): the period change in assay [5] is -0.05 h (inactive).
As to `CN(N=O)C(=O)N[C@@H]1C(O)OC(CO)[C@@H](O)[C@H]1O` (some centres undefined), the fluorescence slope change in assay [8] is 25.6% (inactive).
As to `O=C(O)[C@@H]1C[C@@H](C(=O)O)N1`, the period change in assay [5] was -0.1 h (inactive). In addition, the inhibition in assay [6] was -1% (inactive). Besides, the fluorescence ratio (interference) in assay [7] was 1 (inactive).
Regarding `C/C=C1\C(=O)CC2C3CCC4=CC(=O)CC[C@]4(C)C3CC[C@]12C` (some centres undefined), the period change in assay [5] is 0.03 h (inactive).
The same measure, in the same setting: next, `CC(C)C[C@H](N)CSSC[C@@H](N)CC(C)C`: -0.095 h (inactive); `CCCCCCCCCCCCCCCCCC(=O)NCC(COP(=O)([O-])OCC[N+](C)(C)C)OCC` (centres undefined): 0.195 h (inactive).
Consider `COc1ccc(C(=O)O[C@H]2CC[C@@]3(C)C4CCC5[C@]6(O)[C@@H](O)[C@H](O)[C@H]7[C@@H](CN8C[C@@H](C)CC[C@H]8[C@@]7(C)O)[C@@H]6C[C@@]53O[C@]42O)cc1OC` (some centres undefined), for which, in assay [8], the fluorescence slope change was 2.5% (inactive).
`c1ccc2c(c1)CN1CCCCC1=N2`: in assay [8], the fluorescence slope change is 0.4% (inactive).
In the case of `CCCCCCCCCCCCCCCCCCNC(=O)OCC(COP(=O)([O-])OCC[n+]1ccsc1)OC` (centres undefined), the period change in [5] was -0.05 h (inactive). For the same compound, the inhibition in assay [6] was 0% (inactive). Further, the fluorescence ratio (interference) in assay [7] is 1 (inactive).
With `O=S(=O)(O)C1CCNCC1`, the period change in assay [5] was 0.07 h (inactive).
Still for that read-out and setting: the figure for `OC[C@H]1O[C@@H](n2cnc3c(NCCc4ccccc4)ncnc32)C(O)[C@H]1O` (some centres undefined) is 0.19 h (inactive).
Turning to `CCCNC[C@H](O)COc1ccccc1C(=O)CCc1ccccc1`, the period change in assay [5] was 0.08 h (inactive).
`NCCNC(=O)c1ncsc1-c1cccc(F)c1`: in assay [5], the period change is 0.08 h (inactive). Moreover, in assay [6], the inhibition is -3% (inactive). In addition, the fluorescence ratio (interference) in [7] was 1 (inactive).
The like results for `CC(COc1ccc(/C=C/c2ccccc2)cc1)[N+](C)(C)C` (centres undefined) were, in that order, -0.13 h (inactive), -1% (inactive) and 1 (inactive).
The like results for `COc1cc2nc(N3CCN(C(=O)OCc4ccccc4)C(C(=O)NC(C)(C)C)C3)nc(N)c2cc1OC` (centres undefined) were, in that order, 0.085 h (inactive), -3% (inactive) and 1 (inactive).
With `CCCCN1CCC(n2c(=O)[nH]c3ccccc32)CC1`, the period change in assay [5] was -0.16 h (inactive). Further, in [6], the inhibition was -2% (inactive). Further, the fluorescence ratio (interference) in assay [7] was 1 (inactive).
As to `COc1cc2nc(N3CC=[N+](C(=O)c4ccco4)CC3)nc(N)c2cc1OC`, in assay [5], the period change is 0.01 h (inactive).
`C[N+](C)(C)CCC(=O)c1cccc2ccccc12`: the period change in [5] was -0.475 h (inactive).
For `CCCCCCCCCCCCC/C=C/C(O)C(N)CO` (centres undefined), the period change in assay [5] was 0.015 h (inactive).
Turning to `CC(N)=NCCC[C@H](N)C(=O)O`, the period change in assay [5] was 0.025 h (inactive).
As for `O=C(O)/C=C/C(O)c1ccc(Cl)cc1` (centres undefined), in [5], the period change is 0.15 h (inactive). Further, the inhibition in assay [6] was 1% (inactive). In addition, the fluorescence ratio (interference) in [7] is 1 (inactive).
In the case of `CNC(=O)[C@H]1O[C@@H](n2cnc3c(N)ncnc32)C(O)[C@H]1O` (some centres undefined), the period change in assay [5] is 0.045 h (inactive).
The same measure, in the same setting: next, `CN1C2CCC1CC(NC(=O)c1nn(C)c3ccccc13)C2` (centres undefined): 0.265 h (inactive).
In the case of `C=C1C(=O)O[C@H]2C1CC/C(C)=C/CC[C@@]1(C)O[C@H]21` (some centres undefined), the fluorescence slope change in assay [8] was 20.5% (inactive).
In the case of `Cc1ccc(C(=O)O[C@H](C(=O)O)[C@H](OC(=O)c2ccc(C)cc2)C(=O)O)cc1` (tested in a mixture with another compound), the period change in assay [5] is -0.105 h (inactive).
Regarding `O=C(Cc1ccc(Cl)c(Cl)c1)OCCN1CCCC1`, in assay [5], the period change is -0.095 h (inactive).
Consider `Nc1ccc(S(=O)(=O)Nc2ccc3nccnc3c2)cc1`, for which, in [8], the fluorescence slope change is 6.1% (inactive).
As to `C=N[C@@H](C(=O)N[C@@H]1C(=O)C2[C@@H](C(=O)O)C(C)(C)S[C@@H]21)c1ccccc1` (some centres undefined), in [8], the fluorescence slope change was 10.1% (inactive).
Regarding `Cc1c(C)c2c(c(C)c1O)CCC(C)(CN1CCN(c3cc(N4CCCC4)nc(N4CCCC4)n3)CC1)O2` (centres undefined), the period change in [5] is 0.14 h (inactive).
Turning to `COc1cc2cc(N(C)CCCNC(=O)C3CCCO3)cc(N)c2cc1OC` (centres undefined), the fluorescence slope change in assay [8] was 52.5% (active).
Consider `CCCn1c(=O)c2[nH]c(-c3ccc(OCC(=O)NCCN)cc3)nc2n(CCC)c1=O`, for which the period change in assay [5] was -0.09 h (inactive). For the same compound, in assay [6], the inhibition is -2% (inactive). In addition, the fluorescence ratio (interference) in assay [7] is 1 (inactive).
For `O=C(O)CCCCCC[C@H]1C(=O)NC(=O)N1CC[C@@H](O)C1CCCCC1`, the period change in assay [5] was 0.18 h (inactive).
For `COc1ccccc1N1CCN(CCN(C(=O)c2ccc(I)cc2)c2ccccn2)CC1`, the period change in assay [5] was 0.08 h (inactive). Besides, the inhibition in [6] was -4% (inactive). Moreover, the fluorescence ratio (interference) in assay [7] was 0.9 (inactive).
For `C=C1CC23CC4C5[C@@]6(C)C[C@H](OC(=O)c7ccccc7)[C@@H](OC(C)=O)[C@@]57C2[C@H](OC(C)=O)[C@@H]1[C@H](O)[C@H]3[C@H]7N4C6`, the fluorescence slope change in assay [8] is 12.6% (inactive). The survival in assay [9] was 4.92 (inactive).
As to `CC(=O)Nc1c(I)c(C(=O)NC2[C@H](O)OC(CO)[C@@H](O)[C@H]2O)c(I)c(N(C)C(C)=O)c1I` (some centres undefined), the fluorescence slope change in [8] was 95.2% (active). In assay [9], the survival was 16.9 (inactive). In assay [10], the parasite load remaining is 81% (inactive) and the viability was 75.5%.
Taken in the same sequence, the figures for `COc1cc([C@@H]2c3cc4c(cc3[C@@H](O[C@@H]3O[C@@H]5CO[C@@H](C)O[C@H]5[C@H](O)[C@H]3O)C3COC(=O)[C@@H]32)OCO4)cc(OC)c1O` (some centres undefined) were 20.9% (inactive), 0.25 (inactive), 64.7% (inactive) and 83.1%.
Take `COc1ccc([C@@H]2CC(=O)c3c(O)cc(O[C@@H]4OC(CO[C@@H]5OC(C)[C@H](O)[C@H](O)C5O)[C@@H](O)[C@@H](O)C4O)cc3O2)cc1O` (some centres undefined): in [8], the fluorescence slope change is 9.9% (inactive). Moreover, the survival in assay [9] was 9.92 (inactive). Besides, in assay [10], the parasite load remaining was 71.5% (inactive) and the viability worked out at 80.9%.
`NCC1OC(OC2C(N)CC(N)C(O)C2O[C@@H]2O[C@H](CO)[C@H](O)C2O)C(N)C(O)C1O` (some centres undefined): the fluorescence slope change in assay [8] was 50.5% (active). For the same compound, the survival in assay [9] was 0.167 (inactive).

What is called inhibition is the change of the read-out against control, counted positive when it falls. As a reminder, the viability is a read-out of living cells in per cent, often relative to untreated cells.
